# Results reported in PubChem BioAssay (NCATS).
# Activity calls are given as the source filed them. Calls follow the shape of the dose curve; as a rule, active = well fitted curve in the direction sought with a large enough effect; inconclusive = small, poorly fitted or top-dose-only effect, or another doubt; inactive = no such curve, though single readings can be large or run the other way.
# Biological target: Hexokinase-4 (Homo sapiens) + Glucokinase regulatory protein (Homo sapiens) (UniProt P35557+Q14397)
# Sequence (P35557 whole entry, looked up): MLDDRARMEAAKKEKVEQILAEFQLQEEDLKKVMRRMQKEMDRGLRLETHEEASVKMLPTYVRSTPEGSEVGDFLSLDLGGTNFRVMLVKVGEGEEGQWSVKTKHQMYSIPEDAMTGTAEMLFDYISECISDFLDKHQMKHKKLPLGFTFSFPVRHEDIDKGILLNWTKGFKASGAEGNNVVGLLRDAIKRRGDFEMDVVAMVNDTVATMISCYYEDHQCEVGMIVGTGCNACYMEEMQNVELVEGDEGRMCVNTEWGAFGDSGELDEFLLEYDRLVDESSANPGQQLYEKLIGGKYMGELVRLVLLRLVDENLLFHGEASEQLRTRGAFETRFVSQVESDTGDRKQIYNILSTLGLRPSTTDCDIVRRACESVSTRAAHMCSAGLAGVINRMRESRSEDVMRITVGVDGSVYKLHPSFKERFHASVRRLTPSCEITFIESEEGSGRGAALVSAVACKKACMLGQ
# Sequence (Q14397 whole entry, looked up): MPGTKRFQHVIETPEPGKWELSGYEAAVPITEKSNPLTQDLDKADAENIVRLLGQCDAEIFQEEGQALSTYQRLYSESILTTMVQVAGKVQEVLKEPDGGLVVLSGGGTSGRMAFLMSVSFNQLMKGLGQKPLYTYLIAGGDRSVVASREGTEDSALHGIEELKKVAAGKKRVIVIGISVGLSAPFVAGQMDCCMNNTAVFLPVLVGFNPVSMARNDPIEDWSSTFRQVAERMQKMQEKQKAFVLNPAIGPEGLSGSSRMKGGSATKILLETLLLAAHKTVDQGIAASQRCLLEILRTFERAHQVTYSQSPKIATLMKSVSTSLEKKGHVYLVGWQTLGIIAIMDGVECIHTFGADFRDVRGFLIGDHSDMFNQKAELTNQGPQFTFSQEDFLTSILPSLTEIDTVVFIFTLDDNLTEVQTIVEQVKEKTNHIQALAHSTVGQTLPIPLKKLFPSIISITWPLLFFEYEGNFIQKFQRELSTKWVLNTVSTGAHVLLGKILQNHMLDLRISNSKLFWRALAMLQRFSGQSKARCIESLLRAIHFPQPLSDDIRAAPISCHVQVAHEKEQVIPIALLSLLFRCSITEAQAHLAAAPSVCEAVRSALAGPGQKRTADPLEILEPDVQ
# Assay: qHTS assay for inhibitors of recombinant human GCK-GKRP interaction: HTRF assay (AID 743207)
# Details: recombinant GCK-GKRP HTRF binding, 60 min, with sorbitol-6-phosphate; series mostly up to 57.5 µM
# From the text: Glucokinase (GCK) is a glucose sensor in hepatocytes and pancreatic beta-cells. Hepatic GCK is regulated by glucokinase regulatory protein (GKRP), which is predominantly localized to the liver. GKRP binds to GCK inhibiting its activity in the fasting state while in the presence of glucose the GKRP is displaced. There is an additional layer of regulation by fructose 1-phosphate and fructose 6-phosphate, which inhibit and enhance the GCK-GKRP interaction, respectively. GCK plays a role in glucose homeostasis and there is an interest in the development of strategies to activate GCK to lower blood glucose levels in type 2 diabetes. To date the majority of effort has focused on direct activation of GCK and the assays developed herein look to activate GCK by inhibiting its binding to GKRP. A compound that inhibits the interaction of GCK with GKRP could be important for the treatment of diabetes and can also be used as a tool compound to further elucidate GCK-GKRP biology. To that end, we have developed an HTS biochemical assay using HTRF technology for to interrogate the GCK-GKRP interaction. This assay was screened against a small compound library to look for modulators of activity.
# 3 uL of 5 nM GST-GCK and 5 nM FLAG-GKRP proteins with 2 uM S6P (columns 1-2, 4-48; Millipore, Billerica, MA) are dispensed into Greiner, white solid-bottom 1536-well assay plates; columns 3 receive buffer without GCK as a control for maximum inhibition. Buffer contains 2 mM MgCl2, 25 mM KCl, 25 mM Hepes, 1 mM DTT, 0.1% Tween 20 and 0.025% BSA and the pH was adjusted to 7.1. Compounds (23 nL) are then transferred via Kalypsys pin tool equipped with 1536-pin array (10 nL slotted pins, V&P Scientific, San Diego, CA). The library compounds are in columns 5-48 and columns 1-4 serve as controls with DMSO in columns 1 and 3 and 26 mM 1:1.5 fold serial of gluckokinase activator (GKA-EMD) in column 2 and 26 mM of the glucokinase activator (GKA-EMD) in column 4. Following addition of compound, 1 uL of detection antibodies (anti-Flag XL 665 and anti-GST K in reconstitution buffer from Cisbio, Bedford, MA; 0.7 ng/well and 0.0945 ng/well, respectively) is added, and the mixture is allowed to equilibrate for 60 minutes at room temperature. Data are normalized to DMSO-treated control columns with (maximum signal) and without (minimum signal) enzyme. Plates were read on an Envision plate reader (PerkinElmer, Shelton, CT, USA) with excitation at 320 nm and dual-wavelength detection at the Fret donor wavelength (615 nm) and the FRET acceptor wavelength (665 nm).
row,Compound,outcome
1,NC(=O)c1ccc2[nH]ccc2c1,inactive
2,OCc1ccc(-c2nn(Cc3ccccc3)c3ccccc23)o1,inactive
3,Cc1ccc(S(=O)(=O)N[C@@H](Cc2ccccc2)C(=O)CCl)cc1,inactive
4,Nc1nc(N)c2nc(CNc3ccc(C(=O)NC(CCC(=O)O)C(=O)O)cc3)cnc2n1 (configuration not stated),inactive
5,CC1CC2C3CCC4=CC(=O)C=C[C@]4(C)[C@@]3(F)[C@@H](O)C[C@]2(C)[C@@]1(O)C(=O)CO (some centres not stated),inactive
6,N[C@@H](Cc1ccc(O)c(O)c1)C(=O)O,inactive
7,CC1=C(C(=O)O)N2C(=O)[C@@H](NC(=O)C(N)c3ccccc3)[C@H]2SC1 (some centres not stated),inactive
8,CCN(CC)CC#CCOC(=O)C(O)(c1ccccc1)C1CCCCC1 (configuration not stated),inactive
9,CCN(CC)CCn1c(=O)c(Cc2ccc(OC)cc2)nc2ccccc21,inactive
10,CC(=O)[C@H]1CC[C@H]2[C@@H]3CCC4=CC(=O)CC[C@]4(C)[C@H]3CC[C@]12C,inactive
11,NC(=O)c1cccc(N)c1,inactive
12,CCN1CCCC1CNC(=O)c1cc(S(N)(=O)=O)ccc1OC (configuration not stated),inactive
13,O=C(O)C1CCCN(CCC=C(c2ccccc2)c2ccccc2)C1 (configuration not stated),inactive
14,CC(C)NCC(O)c1ccc(NS(C)(=O)=O)cc1 (configuration not stated),inactive
15,CCCCS(=N)(=O)CCC(N)C(=O)O (configuration not stated),inactive
16,COc1cc2nc(N3CCCN(C)CC3)nc(NC3CCN(Cc4ccccc4)CC3)c2cc1OC,inactive
17,COc1cc2ncnc(Nc3cccc(Cl)c3)c2cc1OC,inactive
